Laboratory results reported in the supplement of paper PMC11001985.
Unmarked numbers belong to inactive results.

Compound: C#CCNC(=O)CCSSCCC(=O)NCCc1ccc(C=O)c(C=O)c1
Assay: lysine labeling ratio R10:1 (500 µM / 50 µM probe), SILAC-ABPP in living cells; higher = lower intrinsic lysine reactivity toward the probe, active = 2 or less
Conditions: HeLa; probe concentrations 500 vs 50 µM
In short: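 Living SILAC light and heavy HeLa cells in PBS at room temperature were treated with an alkyne-tagged, disulfide-linked lysine probe at 50 µM or 500 µM, with forward and reverse label swaps. The mixed lysates were clicked to biotin-azide, digested with trypsin, captured on neutravidin, released with DTT, alkylated and run by LC-MS/MS on a TIMS-TOF Pro. R for each lysine is the filtered median high-probe/low-probe MS1 peptide ratio, taken again as the median over forward and reverse replicates. Any value above 20 is set to 20.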

UniProt P52272, sequence (P52272 whole entry): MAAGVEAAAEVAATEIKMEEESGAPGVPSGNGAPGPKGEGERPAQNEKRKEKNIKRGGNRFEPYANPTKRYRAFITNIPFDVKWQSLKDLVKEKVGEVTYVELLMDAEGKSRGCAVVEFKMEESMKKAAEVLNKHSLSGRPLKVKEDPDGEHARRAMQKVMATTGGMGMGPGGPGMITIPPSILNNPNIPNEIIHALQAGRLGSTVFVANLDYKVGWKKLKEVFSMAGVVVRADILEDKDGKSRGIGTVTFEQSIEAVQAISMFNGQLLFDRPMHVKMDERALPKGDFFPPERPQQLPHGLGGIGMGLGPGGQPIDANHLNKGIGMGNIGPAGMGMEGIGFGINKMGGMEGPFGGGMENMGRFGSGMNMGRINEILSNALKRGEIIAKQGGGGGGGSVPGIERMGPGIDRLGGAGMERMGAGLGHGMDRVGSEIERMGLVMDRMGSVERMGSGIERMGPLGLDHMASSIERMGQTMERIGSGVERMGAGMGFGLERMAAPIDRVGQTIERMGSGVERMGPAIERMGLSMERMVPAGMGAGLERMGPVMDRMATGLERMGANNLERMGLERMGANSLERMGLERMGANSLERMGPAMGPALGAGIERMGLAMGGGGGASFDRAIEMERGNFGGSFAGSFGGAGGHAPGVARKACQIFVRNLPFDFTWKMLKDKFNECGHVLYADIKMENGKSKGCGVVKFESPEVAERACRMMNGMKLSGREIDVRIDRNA
UniProt Q6NZI2, sequence (Q6NZI2 whole entry): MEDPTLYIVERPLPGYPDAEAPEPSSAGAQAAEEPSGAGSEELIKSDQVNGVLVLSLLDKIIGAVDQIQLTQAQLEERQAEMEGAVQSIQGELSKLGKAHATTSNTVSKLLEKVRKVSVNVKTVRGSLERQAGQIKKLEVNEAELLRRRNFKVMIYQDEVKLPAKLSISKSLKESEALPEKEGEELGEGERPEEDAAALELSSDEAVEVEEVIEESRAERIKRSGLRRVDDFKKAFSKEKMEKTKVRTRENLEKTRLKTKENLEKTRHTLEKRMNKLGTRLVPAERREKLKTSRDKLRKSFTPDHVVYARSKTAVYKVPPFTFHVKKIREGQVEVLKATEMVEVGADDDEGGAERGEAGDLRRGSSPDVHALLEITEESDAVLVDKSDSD
UniProt P26641, sequence (P26641 whole entry): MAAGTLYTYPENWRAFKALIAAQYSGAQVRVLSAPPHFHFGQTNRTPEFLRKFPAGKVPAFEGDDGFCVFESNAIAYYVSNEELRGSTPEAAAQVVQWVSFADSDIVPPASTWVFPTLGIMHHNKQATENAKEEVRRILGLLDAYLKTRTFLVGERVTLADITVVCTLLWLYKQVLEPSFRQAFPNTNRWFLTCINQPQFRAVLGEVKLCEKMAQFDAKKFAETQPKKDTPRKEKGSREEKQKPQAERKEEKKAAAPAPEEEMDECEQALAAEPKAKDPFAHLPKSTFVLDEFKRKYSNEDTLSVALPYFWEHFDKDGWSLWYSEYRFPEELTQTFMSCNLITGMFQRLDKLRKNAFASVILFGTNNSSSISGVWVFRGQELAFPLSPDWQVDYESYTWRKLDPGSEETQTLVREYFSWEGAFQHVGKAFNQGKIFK
UniProt P06756, sequence (P06756 whole entry): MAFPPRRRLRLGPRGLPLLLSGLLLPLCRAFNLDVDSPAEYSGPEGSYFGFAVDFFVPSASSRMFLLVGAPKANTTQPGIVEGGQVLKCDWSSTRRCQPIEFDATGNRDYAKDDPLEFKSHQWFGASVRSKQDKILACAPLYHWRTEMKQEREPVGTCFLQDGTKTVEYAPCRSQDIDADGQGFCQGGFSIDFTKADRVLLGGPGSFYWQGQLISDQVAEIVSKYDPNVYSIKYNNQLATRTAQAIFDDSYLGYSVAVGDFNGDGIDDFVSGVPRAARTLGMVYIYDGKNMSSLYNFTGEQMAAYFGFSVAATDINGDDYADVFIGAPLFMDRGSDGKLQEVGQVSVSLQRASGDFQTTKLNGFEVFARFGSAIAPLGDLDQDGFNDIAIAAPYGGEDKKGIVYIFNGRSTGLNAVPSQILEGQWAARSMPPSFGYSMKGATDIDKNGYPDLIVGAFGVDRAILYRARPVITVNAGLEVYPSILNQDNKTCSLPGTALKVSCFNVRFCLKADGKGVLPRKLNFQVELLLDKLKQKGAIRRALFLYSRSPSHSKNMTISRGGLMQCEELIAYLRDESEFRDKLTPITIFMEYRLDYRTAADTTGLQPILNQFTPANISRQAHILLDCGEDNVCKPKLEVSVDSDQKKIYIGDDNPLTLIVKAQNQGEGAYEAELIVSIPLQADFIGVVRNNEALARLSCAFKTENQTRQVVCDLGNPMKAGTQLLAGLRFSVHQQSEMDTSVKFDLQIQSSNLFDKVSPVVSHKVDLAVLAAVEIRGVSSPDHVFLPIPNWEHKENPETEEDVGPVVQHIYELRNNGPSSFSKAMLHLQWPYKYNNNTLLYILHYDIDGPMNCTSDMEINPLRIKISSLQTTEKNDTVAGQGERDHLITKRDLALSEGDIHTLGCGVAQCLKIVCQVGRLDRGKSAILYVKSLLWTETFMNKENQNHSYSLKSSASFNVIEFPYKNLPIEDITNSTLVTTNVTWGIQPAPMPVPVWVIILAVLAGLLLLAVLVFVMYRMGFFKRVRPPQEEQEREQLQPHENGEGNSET
UniProt P38159, sequence (P38159 whole entry): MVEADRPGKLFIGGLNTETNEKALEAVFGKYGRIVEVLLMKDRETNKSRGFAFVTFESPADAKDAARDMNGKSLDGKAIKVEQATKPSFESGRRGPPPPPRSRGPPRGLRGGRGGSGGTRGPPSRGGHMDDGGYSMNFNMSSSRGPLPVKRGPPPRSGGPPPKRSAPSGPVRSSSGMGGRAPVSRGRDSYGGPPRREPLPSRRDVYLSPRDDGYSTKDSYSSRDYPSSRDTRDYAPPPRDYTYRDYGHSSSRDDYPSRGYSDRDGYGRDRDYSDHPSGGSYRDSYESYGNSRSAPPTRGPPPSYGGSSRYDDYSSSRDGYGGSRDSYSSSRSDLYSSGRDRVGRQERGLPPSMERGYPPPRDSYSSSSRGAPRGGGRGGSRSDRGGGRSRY
UniProt Q9NZV1, sequence (Q9NZV1 whole entry): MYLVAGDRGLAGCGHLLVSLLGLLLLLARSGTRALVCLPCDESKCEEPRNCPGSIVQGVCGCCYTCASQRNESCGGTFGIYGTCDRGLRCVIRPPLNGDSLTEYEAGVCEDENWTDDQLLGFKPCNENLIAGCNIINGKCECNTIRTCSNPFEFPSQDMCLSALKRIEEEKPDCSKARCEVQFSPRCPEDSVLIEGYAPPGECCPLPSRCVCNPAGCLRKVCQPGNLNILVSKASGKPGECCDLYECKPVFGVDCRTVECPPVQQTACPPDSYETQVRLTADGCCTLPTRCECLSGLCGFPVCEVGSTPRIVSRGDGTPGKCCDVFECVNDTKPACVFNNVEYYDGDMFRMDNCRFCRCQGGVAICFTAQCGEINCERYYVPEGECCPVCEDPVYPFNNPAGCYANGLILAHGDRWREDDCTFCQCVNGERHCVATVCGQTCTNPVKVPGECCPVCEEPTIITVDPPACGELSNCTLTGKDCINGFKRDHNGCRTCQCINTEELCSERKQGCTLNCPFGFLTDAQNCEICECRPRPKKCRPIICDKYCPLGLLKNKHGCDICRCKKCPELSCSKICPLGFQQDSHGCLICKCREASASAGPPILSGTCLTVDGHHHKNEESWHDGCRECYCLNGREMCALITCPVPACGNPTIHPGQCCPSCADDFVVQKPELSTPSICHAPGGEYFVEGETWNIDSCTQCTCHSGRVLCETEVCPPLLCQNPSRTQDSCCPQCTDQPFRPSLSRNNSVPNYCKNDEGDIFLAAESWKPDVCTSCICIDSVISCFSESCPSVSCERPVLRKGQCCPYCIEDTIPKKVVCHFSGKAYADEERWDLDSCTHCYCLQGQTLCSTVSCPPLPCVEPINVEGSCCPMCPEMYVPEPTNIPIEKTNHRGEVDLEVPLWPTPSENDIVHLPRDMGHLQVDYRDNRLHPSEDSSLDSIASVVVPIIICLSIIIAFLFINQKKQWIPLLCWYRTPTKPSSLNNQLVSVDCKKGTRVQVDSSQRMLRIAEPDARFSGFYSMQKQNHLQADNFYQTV
UniProt Q13740, sequence (Q13740 whole entry): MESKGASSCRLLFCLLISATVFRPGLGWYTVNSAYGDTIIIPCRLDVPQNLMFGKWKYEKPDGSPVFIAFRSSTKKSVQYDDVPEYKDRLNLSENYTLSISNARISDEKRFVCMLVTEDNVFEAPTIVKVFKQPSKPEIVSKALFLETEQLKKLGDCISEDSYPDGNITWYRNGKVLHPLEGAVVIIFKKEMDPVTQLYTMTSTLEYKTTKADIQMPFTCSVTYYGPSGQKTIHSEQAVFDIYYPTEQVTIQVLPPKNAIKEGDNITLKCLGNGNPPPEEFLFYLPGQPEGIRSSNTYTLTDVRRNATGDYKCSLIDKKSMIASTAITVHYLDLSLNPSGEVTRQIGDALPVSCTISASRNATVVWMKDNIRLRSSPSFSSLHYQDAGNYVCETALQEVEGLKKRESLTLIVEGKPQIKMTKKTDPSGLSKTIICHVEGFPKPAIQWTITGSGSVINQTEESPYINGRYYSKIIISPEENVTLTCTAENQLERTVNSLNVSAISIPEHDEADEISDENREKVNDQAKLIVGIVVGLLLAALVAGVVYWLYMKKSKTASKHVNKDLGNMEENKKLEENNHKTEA
UniProt O43570, sequence (O43570 whole entry): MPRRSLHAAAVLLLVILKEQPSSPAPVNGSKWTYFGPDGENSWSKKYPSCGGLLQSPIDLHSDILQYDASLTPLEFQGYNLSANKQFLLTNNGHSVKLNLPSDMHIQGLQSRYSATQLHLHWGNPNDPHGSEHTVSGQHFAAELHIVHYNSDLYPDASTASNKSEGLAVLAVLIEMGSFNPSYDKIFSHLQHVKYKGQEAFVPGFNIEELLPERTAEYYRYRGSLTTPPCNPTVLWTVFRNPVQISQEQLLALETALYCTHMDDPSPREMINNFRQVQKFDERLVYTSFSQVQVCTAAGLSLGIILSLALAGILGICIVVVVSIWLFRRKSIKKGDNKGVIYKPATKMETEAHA

Target | lysine labeling ratio R10:1
ALCAM (lysine site: K60) (UniProt Q13740) | 2.97
LAMC1 (lysine site: K1354) (UniProt P11047) | 1.67 (active)
MAP4 (lysine site: K933) (UniProt P27816) | 1.9 (active)
CD70 (lysine site: K93) (UniProt P32970) | 3.66
EZR (lysine site: K64) (UniProt P15311) | 0.907 (active)
RBMX (lysine site: K63) (UniProt P38159) | 1.66 (active)
TKT (lysine site: K59) (UniProt P29401) | 4.48
PSMD2 (lysine site: K551) (UniProt Q13200) | 2.34
UniProt P61160 (lysine site: K381) | 2.7
UniProt Q6NZI2 (lysine site: K122) | 5.32
DNAJA1 (lysine site: K144) (UniProt P31689) | 2.55
HNRNPM (lysine site: K381) (UniProt P52272) | 5.22
COL5A1 (lysine site: K1708) (UniProt P20908) | 1.7 (active)
PPIB (lysine site: K181) (UniProt P23284) | 3.57
FN1 (lysine site: K248) (UniProt P02751) | 2.7
FLNA (lysine site: K724) (UniProt P21333) | 1.76 (active)
CS (lysine site: K76) (UniProt O75390) | 5.03
PNN (lysine site: K157) (UniProt Q9H307) | 1.95 (active)
SEMA3C (lysine site: K391) (UniProt Q99985) | 4.13
UniProt P02768 (lysine site: K438) | 10

Target | lysine labeling ratio R10:1
MSN (lysine site: K165) (UniProt P26038) | 3.56
EEF1G (lysine site: K132) (UniProt P26641) | 1.81 (active)
ITGAV (lysine site: K535) (UniProt P06756) | 1.58 (active)
UniProt P62244 (lysine site: K60) | 2.48
LDLR (lysine site: K782) (UniProt P01130) | 3.22
TFRC (lysine site: K95) (UniProt P02786) | 4.27
UniProt P61106 (lysine site: K193) | 3.57
PGK1 (lysine site: K30) (UniProt P00558) | 2.54
ITGB1 (lysine site: K72) (UniProt P05556) | 1.91 (active)
CRIM1 (lysine site: K176) (UniProt Q9NZV1) | 2.01
CYB5R3 (lysine site: K164) (UniProt P00387) | 1.79 (active)
CDH2 (lysine site: K223) (UniProt P19022) | 2.63
UniProt O43570 (lysine site: K279) | 2.86
AGRN (lysine site: K1198) (UniProt O00468) | 3.68
UniProt P21589 (lysine site: K232) | 1.92 (active)
UniProt P05187 (lysine site: K262) | 0.97 (active)
SEMA4D (lysine site: K104) (UniProt Q92854) | 0.575 (active)
UniProt P16144 (lysine site: K662) | 1.57 (active)
MYH9 (lysine site: K856) (UniProt P35579) | 2.68
C3 (lysine site: K1535) (UniProt P01024) | 5.81
